D1 ag: human D1 receptor agonism. HEK293 T-REx D1 cells, calcium flux, agonist mode. activation, % at 2 µM. 1% of 360,000 active; in the data active = activation above about 30%
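Agonism was scored from calcium flux recorded over 180 s (1 read/s) after pintool compound addition, following a 10-cycle baseline. Cells were inducible force-coupled HEK293 TREx D1, plated overnight at 30 C and loaded with no-wash calcium dye.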
D1 antag: antagonists of human D1 dopamine receptor; activity change, negative = inhibition, % at 10 µM; AID 504652; HEK293 TREx D1 cells, calcium flux, dopamine EC80; stronger effect = lower value; 3.2% of 360,000 active; P21728; in the data active = activity change below about -30%
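Tetracycline-induced HEK293 Trex D1 cells, force-coupled to calcium, dye-loaded; compounds added and read 180 s, then EC80 dopamine added and calcium flux tracked kinetically another 180 s.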
ERG Ets-DNA blk: inhibitors of human ERG Ets domain-DNA interaction. P11308. fluorescence polarization, His-ERG Ets domain / labelled DNA. Potency, µM (highest dose often 76.9 µM), usual class: inhibitors. 0.028% of 370,000 active; active = well fitted inhibition curve with a large enough effect in the polarisation, with a control signal flat; inconclusive = small, poorly fitted or top-dose-only effect, or effect the other way, or a change in a side signal; inactive = no such curve, though single readings can be large or run the other way; the % refers to the polarisation;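 note: polarization taken with two DNA probes labelled with fluorescein and Texas red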
Target sequence (P11308 whole entry, looked up, the tested form may be a part): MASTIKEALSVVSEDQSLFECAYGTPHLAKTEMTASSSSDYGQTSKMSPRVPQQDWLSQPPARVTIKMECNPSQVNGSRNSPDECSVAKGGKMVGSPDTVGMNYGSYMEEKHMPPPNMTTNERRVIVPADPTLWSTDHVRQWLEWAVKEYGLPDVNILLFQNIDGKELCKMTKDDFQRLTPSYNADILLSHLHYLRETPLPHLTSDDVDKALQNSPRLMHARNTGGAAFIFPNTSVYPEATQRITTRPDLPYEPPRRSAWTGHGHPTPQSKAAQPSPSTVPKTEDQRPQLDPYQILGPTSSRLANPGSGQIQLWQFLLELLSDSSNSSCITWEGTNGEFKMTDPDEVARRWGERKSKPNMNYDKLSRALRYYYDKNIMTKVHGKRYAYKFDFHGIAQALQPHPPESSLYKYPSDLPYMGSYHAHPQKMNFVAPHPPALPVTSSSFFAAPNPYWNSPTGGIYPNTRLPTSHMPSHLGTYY
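His-tagged ERG Ets domain (1 uM in the protein solution; 300mM KCl, 50mM Tris-HCl, 1mM EDTA, 1mM DTT, pH 7.5) received compound, then a probe mix of 5 nM fluorescein-DNA and 100nM Texas-615-DNA. Fluorescence polarization was read for both dyes.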
D3 antag: D3 dopamine receptor (human) antagonism. P35462. D3R cells, DiscoveRx beta-arrestin luminescence, antagonist mode; stronger effect = lower value. max response, negative = inhibition, %. 2.5% of 360,000 active. AID 652054; in the data active = max response below about -50%; inconclusive = no clear call, values can overlap the other calls
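Cells expressing the human receptor were seeded at 1500 cells/well, incubated overnight at 37 degrees C in 5% CO2, then exposed to library compounds with dopamine controls for 90 minutes at 37 degrees C before luminescent detection.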
D1 potentiator: potentiators of human D1 dopamine receptor. 0.036% of 360,000 active. P21728. HEK293 TREx D1 cells, calcium flux, dopamine EC20 potentiation. potentiation, % at 10 µM; in the data active = potentiation above about 30%
DRD3 agonist: activates the human D3 dopamine receptor | P35462 | D3R DiscoveRx beta-arrestin cells, luminescence, 90 min | max activation, % | 0.58% of 410,000 active; in the data active = max activation above about 30%
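Agonist mode: compounds and dopamine controls were applied to plated cells for 90 min at 37 degrees C after an overnight attachment at 1500 cells/well. Luminescent read-out followed 30 - 60 minutes at room temperature with DiscoveRx detection reagent.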
Numbers stand for hits. A selection: hits, their analogues and other compounds. The true share with any hit is near 6.1%.

What do the screens show for `OC(COc1ccc2cc(Br)ccc2c1)CN1CCN(c2ccccn2)CC1` (stereo not drawn)?
D1 ag: inactive; D1 antag: inactive; ERG Ets-DNA blk: inactive; D3 antag: inactive; D1 potentiator: inactive; DRD3 agonist: 227.3

What do the screens show for `COc1cc(C2CC(=O)Oc3cc(C)cc(C)c32)cc(OC)c1OC` (stereo not drawn)?
ERG Ets-DNA blk: inactive; D3 antag: inactive; DRD3 agonist: inactive

Results for CCOc1ccc(Cl)cc1-c1cc(C(=O)NCc2ccccc2)[nH]n1 ?
D3 antag: inactive; DRD3 agonist: inactive

What do the screens show for `CCc1ccc(NC(=S)N(CCN2CCCCC2)Cc2ccco2)cc1`?
D1 ag: inactive; D1 antag: inactive; ERG Ets-DNA blk: inactive; D3 antag: -68; D1 potentiator: inactive; DRD3 agonist: inactive

What do the screens show for `CN1CCN(CC(C)(C)NS(=O)(=O)c2ccc(Cl)cc2)CC1`?
D1 ag: inactive; D1 antag: inactive; D3 antag: inconclusive; D1 potentiator: inactive; DRD3 agonist: inactive

Results for CC(C)c1ccc(NC(=O)C2CC(=O)Nc3nc4ccccc4n32)cc1 (stereo not drawn) ?
D1 ag: inactive; D1 antag: inactive; ERG Ets-DNA blk: inactive; D3 antag: inactive; D1 potentiator: inactive; DRD3 agonist: inactive

How did CNc1sc(C(=O)c2cccs2)c(N)c1-c1nc2ccccc2s1 do in these assays?
D1 ag: inactive; D1 antag: inactive; ERG Ets-DNA blk: inactive; D3 antag: inconclusive; D1 potentiator: inactive; DRD3 agonist: inactive

Results for Cc1cc(-c2cccs2)c2c(n1)sc1c(=O)[nH]c(=O)[nH]c12 ?
D1 ag: inactive; D1 antag: inactive; ERG Ets-DNA blk: inactive; D3 antag: -83.7; D1 potentiator: inactive; DRD3 agonist: inactive

What do the screens show for `CCOc1ccc(N(CC(=O)Nc2ccccc2C)S(=O)(=O)c2c(C)noc2C)cc1`?
D1 ag: inactive; D1 antag: inactive; ERG Ets-DNA blk: inactive; D3 antag: inactive; D1 potentiator: inactive; DRD3 agonist: inactive

What do the screens show for `COc1ccccc1CNC(=O)c1cn(C)c2ccc(S(=O)(=O)N(C)C3CCCCC3)cc2c1=O`?
D1 ag: inactive; D1 antag: -37; ERG Ets-DNA blk: inactive; D1 potentiator: inactive; DRD3 agonist: inactive

What do the screens show for `CCOc1ccc(NC(=O)CN2C(=O)NC(C)(c3ccc(OC(F)F)cc3)C2=O)cc1` (stereo not drawn)?
D1 ag: 38; D1 antag: -43; ERG Ets-DNA blk: inactive; D3 antag: inactive; D1 potentiator: inactive; DRD3 agonist: inactive

What do the screens show for `Cc1cc(CN2CCN(c3cccc(C)c3C)CC2)cs1`?
D1 ag: inactive; D1 antag: inactive; ERG Ets-DNA blk: inactive; D1 potentiator: inactive; DRD3 agonist: inactive

Results for Cc1cccc(C)c1OCC(=O)N1CCC(c2nc3ccccc3o2)CC1 ?
D1 ag: inactive; D1 antag: inactive; ERG Ets-DNA blk: inactive; D1 potentiator: inactive; DRD3 agonist: inactive

How did Cc1cccc(N2CCN(CC(O)COc3ccc(Cl)cc3)CC2)c1 (stereo not drawn) do in these assays?
D1 ag: inactive; D1 antag: inactive; ERG Ets-DNA blk: inactive; D3 antag: -80; D1 potentiator: inactive; DRD3 agonist: inactive

Results for CN(c1ccc(OCC(=O)OCC(=O)Nc2ccc(F)cc2)cc1)S(=O)(=O)c1ccc(Cl)cc1 ?
D1 ag: inactive; D1 antag: -56; ERG Ets-DNA blk: inactive; D3 antag: inactive; D1 potentiator: inactive; DRD3 agonist: inactive

How did NS(=O)(=O)c1ccc(NC(=O)c2ccc3c(c2)CCN3S(=O)(=O)c2ccccc2)cc1 do in these assays?
D1 ag: inactive; D1 antag: inactive; ERG Ets-DNA blk: inactive; D3 antag: inactive; D1 potentiator: inactive; DRD3 agonist: inactive

How did CC1CCN(S(=O)(=O)c2ccc(C(=O)N3CCCC(C(F)(F)F)C3)cc2)CC1 (stereo not drawn) do in these assays?
D1 ag: inactive; D1 antag: -33.0; ERG Ets-DNA blk: inactive; D3 antag: inactive; D1 potentiator: inactive; DRD3 agonist: inactive

Results for Cc1ccc(NC(=O)C2COc3ccccc3O2)cc1C (stereo not drawn) ?
D1 ag: inactive; D1 antag: inactive; ERG Ets-DNA blk: inactive; D3 antag: inactive; D1 potentiator: inactive; DRD3 agonist: inactive

Results for Cc1ccc(OCC(=O)N/N=C/C=C/c2ccco2)c(Br)c1 ?
D1 ag: inactive; D1 antag: inactive; ERG Ets-DNA blk: inactive; D3 antag: inactive; D1 potentiator: inactive; DRD3 agonist: inactive

Results for CCOc1cc(S(=O)(=O)N(CC)CC)ccc1Br ?
D1 ag: inactive; D1 antag: inactive; ERG Ets-DNA blk: inactive; D3 antag: inactive; D1 potentiator: inactive; DRD3 agonist: inactive

How did Cc1cc(SCC(=O)c2cccs2)nc2c(C)cccc12 do in these assays?
D1 ag: inactive; D1 antag: inactive; ERG Ets-DNA blk: inactive; D3 antag: inactive; D1 potentiator: inactive; DRD3 agonist: inactive

How did CS(=O)(=O)N(CC(=O)NCCSCc1ccccc1)c1ccccc1Cl do in these assays?
D1 ag: inactive; D1 antag: inactive; ERG Ets-DNA blk: inactive; D3 antag: inactive; D1 potentiator: inactive; DRD3 agonist: inactive

How did C=CCOc1cccc(CNCCCN2CCOCC2)c1 do in these assays?
D1 ag: inactive; D1 antag: inactive; ERG Ets-DNA blk: inactive; D3 antag: inactive; D1 potentiator: inactive; DRD3 agonist: inactive

How did Cc1ccccc1CN1CCc2c(OCC(=O)N3CCCCC3)cccc2C1=O do in these assays?
D1 ag: inactive; D1 antag: -41; ERG Ets-DNA blk: inactive; D3 antag: inactive; D1 potentiator: inactive; DRD3 agonist: inactive

What do the screens show for `O=[N+]([O-])c1ccccc1NC1CCN(Cc2ccccc2)CC1`?
D1 ag: inactive; D1 antag: inactive; ERG Ets-DNA blk: inactive; D3 antag: inconclusive; D1 potentiator: inactive; DRD3 agonist: inactive

Results for CCN(C(=O)CN1C(=O)c2ccccc2Sc2ccc(C(=O)OC)cc21)c1cccc(C)c1 ?
D1 ag: inactive; D1 antag: inactive; ERG Ets-DNA blk: inactive; D1 potentiator: inactive; DRD3 agonist: inactive

Results for Cc1ccc(Nc2nnc(-c3ccc(C)c(S(=O)(=O)N4CCN(C)CC4)c3)c3ccccc23)c(C)c1 ?
D1 ag: inactive; D1 antag: -56.8; ERG Ets-DNA blk: inactive; D1 potentiator: inactive; DRD3 agonist: inactive

How did COc1cccc(OCC(O)CN2CCN(c3ccccc3)CC2)c1 (stereo not drawn) do in these assays?
D1 ag: inactive; D1 antag: inactive; ERG Ets-DNA blk: inactive; D3 antag: inconclusive; D1 potentiator: inactive; DRD3 agonist: 30.8

How did COc1ccc(CN2C(=O)C(C)Oc3ccccc32)cc1 (stereo not drawn) do in these assays?
D1 ag: inactive; D1 antag: -35.3; ERG Ets-DNA blk: inactive; D3 antag: inactive; D1 potentiator: inactive; DRD3 agonist: inactive

High-throughput results as filed in PubChem.
